PubChem BioAssay (NCATS)
Where “and” joins values, the source holds several entries; their conditions need not be identical. Equal entries are not always repeated. Records with an inconclusive call do not appear. Calls of active or inactive are those of the source. Unless noted, calls follow the shape of the dose curve; as a rule, active = well fitted curve in the direction sought with a large enough effect; inconclusive = small, poorly fitted or top-dose-only effect, or another doubt; inactive = no such curve, though single readings can be large; an effect the other way counts as inactive or inconclusive.

Assays:
[1] = molecular target: T1, Hexokinase-4 (Homo sapiens) + Glucokinase regulatory protein (Homo sapiens) (UniProt P35557+Q14397); assay: qHTS assay for inhibitors of recombinant human GCK-GKRP interaction: Diaphorase-coupled assay (AID 743205)
T1 sequence (P35557 whole entry, looked up): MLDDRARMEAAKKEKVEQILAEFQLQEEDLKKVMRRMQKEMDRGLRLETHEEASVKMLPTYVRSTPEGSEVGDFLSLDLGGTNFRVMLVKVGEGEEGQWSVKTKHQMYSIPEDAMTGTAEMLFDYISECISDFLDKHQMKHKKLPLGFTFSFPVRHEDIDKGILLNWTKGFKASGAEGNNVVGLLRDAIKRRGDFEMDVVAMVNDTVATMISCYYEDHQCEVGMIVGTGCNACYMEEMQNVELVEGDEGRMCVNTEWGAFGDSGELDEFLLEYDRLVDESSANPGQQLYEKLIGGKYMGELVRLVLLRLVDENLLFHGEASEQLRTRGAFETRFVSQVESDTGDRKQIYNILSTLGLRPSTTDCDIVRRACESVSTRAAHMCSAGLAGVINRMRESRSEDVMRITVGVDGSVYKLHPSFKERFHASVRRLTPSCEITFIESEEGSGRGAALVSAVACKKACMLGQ
T1 sequence (Q14397 whole entry, looked up): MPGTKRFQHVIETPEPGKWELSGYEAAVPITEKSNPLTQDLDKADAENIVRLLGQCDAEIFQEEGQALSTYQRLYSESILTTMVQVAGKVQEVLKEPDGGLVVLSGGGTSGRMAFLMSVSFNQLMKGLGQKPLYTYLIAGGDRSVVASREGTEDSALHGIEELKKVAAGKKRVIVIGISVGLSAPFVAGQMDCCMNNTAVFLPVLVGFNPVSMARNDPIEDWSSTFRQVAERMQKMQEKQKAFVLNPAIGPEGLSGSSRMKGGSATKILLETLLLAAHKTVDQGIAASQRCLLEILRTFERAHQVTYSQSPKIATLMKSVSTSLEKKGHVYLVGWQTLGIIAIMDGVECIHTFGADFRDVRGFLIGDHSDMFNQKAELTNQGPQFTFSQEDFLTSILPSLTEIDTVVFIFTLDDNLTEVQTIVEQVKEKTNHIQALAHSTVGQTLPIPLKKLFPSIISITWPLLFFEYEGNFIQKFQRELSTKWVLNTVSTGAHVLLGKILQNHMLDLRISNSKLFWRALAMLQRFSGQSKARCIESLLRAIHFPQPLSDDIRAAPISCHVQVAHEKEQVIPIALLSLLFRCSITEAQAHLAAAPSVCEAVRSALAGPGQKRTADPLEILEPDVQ
How it was run: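 Inhibitors of the GCK–GKRP complex relieve GKRP suppression of GCK, detected through a G6PDH–diaphorase cascade reducing resazurin. Human GST-GCK and FLAG-GKRP are used at 10 nM with 5 mM glucose and 0.4 mM ATP.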

[2] = qHTS Assay for Identifying Gametocytocidal Compounds (AID 743244); also: potency is read from the fitted curve at half-maximal effect;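 as to max response: % is scaled to controls: 0 for no effect and ±100 for the full control effect; actives lower the fluorescent signal which means gametocytes are killed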; settings: P. falciparum 3D7 stage III-V gametocytes, alamarBlue, 72 h; max response: stronger effect = lower value
How it was run: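 In this qHTS viability screen, late-stage 3D7 gametocytes are incubated with compound for 72 h, then with alamarBlue for 24 h; reduced resorufin fluorescence marks killing.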

[3] = qHTS profiling for inhibitors of Plasmodium falciparum (3D7) proliferation (AID 743322; call rule not given here;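 also: infected erythrocytes exposed to compound for 72 h before lysis; 100% = DMSO vehicle wells and 0% = 0.29 µM artemisinin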); settings: P. falciparum 3D7 proliferation; at 28.7 µM (top of the series) unless noted
How it was run: (§1)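 Erythrocytes infected with P. falciparum (0.3% parasitemia, 2.5% hematocrit) incubated with compounds 72 h at 37 C, 5% CO2. Lysis with saponin/Triton buffer containing SYBR Green I, overnight at room temperature in the dark; DNA fluorescence (485/535 nm) normalised to 0.29 uM artemisinin and DMSO.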

[4] = qHTS profiling for inhibitors of Plasmodium falciparum (DD2) proliferation (AID 743323; call rule not given here); settings: lower = more inhibition; at 28.7 µM (top of the series) unless noted
How it was run: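 P. falciparum Dd2-infected erythrocytes (0.3% parasitemia, 2.5% hematocrit) exposed 72 h at 37 C, 5% CO2. Lysis with SYBR Green, overnight at room temperature, fluorescence 485/535 nm; normalized to 0.29 uM artemisinin and DMSO.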

[5] = qHTS profiling for inhibitors of Plasmodium falciparum (HB3) proliferation (AID 743324); settings: Plasmodium falciparum HB3 blood-stage proliferation; at 28.7 µM (top of the series) unless noted;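 also: 100% = DMSO vehicle wells and 0% = artemisinin-treated control wells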
How it was run: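 P. falciparum HB3 grown in erythrocytes (0.3% parasitemia, 2.5% hematocrit final) with compound for 72 h at 37 C, 5% CO2. Parasite DNA detected by SYBR Green after saponin/triton lysis overnight; normalized to 0.29 uM artemisinin and DMSO.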

[6] = qHTS profiling of the MIPE4 collection as inhibitors of Plasmodium falciparum (3D7) proliferation (AID 743344; call rule not given here;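 also: scaled between DMSO vehicle wells and 0.29 µM artemisinin as full inhibition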); settings: P. falciparum 3D7 in erythrocytes, SYBR Green DNA fluorescence, 72 h; at 28.5 µM (top of the series) unless noted
How it was run: as §1

[7] = qHTS profiling of the MIPE4 collection as inhibitors of Plasmodium falciparum (DD2) proliferation (AID 743345; call rule not given here); settings: P. falciparum Dd2 in erythrocytes, SYBR Green DNA, 72 h; at 28.5 µM (top of the series) unless noted
How it was run: as §1

[8] = qHTS profiling of the MIPE4 collection as inhibitors of Plasmodium falciparum (DD2) proliferation (Rep 2) (AID 743346; call rule not given here); settings: P. falciparum Dd2 in erythrocytes, SYBR Green DNA, 72 h; at 28.5 µM (top of the series) unless noted
How it was run: as §1

[9] = qHTS profiling of the MIPE4 collection as inhibitors of Plasmodium falciparum (HB3) proliferation (AID 743347; call rule not given here;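 also: plate controls were DMSO vehicle wells for no effect and artemisinin wells for full effect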); settings: P. falciparum HB3 in erythrocytes, SYBR Green DNA, 72 h; at 28.5 µM (top of the series) unless noted
How it was run: as §1

[10] = qHTS assay for cell viability of HEK293 cells (AID 743288); settings: ATP luminescence (CellTiter-Glo), 18 h; max response: stronger effect = lower value; also: nearly all actives have a fitted effect of over 50% in size; also: potency is read from the fitted curve at half-maximal effect; as to max response: % is scaled to controls: 0 for no effect and ±100 for the full control effect
How it was run: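 The Tox21 protocol used parental HEK293 cells treated for 18 h at 37 C with compounds delivered by pintool; ATP-coupled luminescence after 30 min at room temperature gave viability.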

[11] = qHTS assay for cell viability of the p53RE-bla HCT-116 cell line (AID 743292); also: % is scaled to controls: 0 for no effect and ±100 for the full control effect; nearly all actives have a fitted effect of over 55% in size
How it was run: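 ATP-based luminescence, 16 h compound exposure at 37 C, p53RE-bla HCT-116 cells at 4,000/well.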

[12] = qHTS for compounds that reverse cellular toxicity of Amyloid beta (A-beta) peptide in yeast: LOPAC Validation Assay (AID 720559);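 also: plate controls were DMSO for no effect and equimolar ferric chloride plus clioquinol rescue for full effect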
How it was run: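 Activity is expressed relative to DMSO and an equimolar ferric chloride/clioquinol mix. Compounds were pinned into medium with A-beta-expressing yeast, grown 48 hr at 30 C, then read by absorbance at 600 nm.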

[13] = qHTS for Activators of Parkin Expression: LOPAC Validation Assay (NLuc Reporter) (AID 720572;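 also: 0% = DMSO and 100% = positive control compound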)
How it was run: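 Neuronal line stably carrying a FLuc/NLuc coincidence reporter under the Parkin promoter, seeded 24 h, then dosed in 7-point series for 24 h at 37 C. NLuc luminescence read after FLuc; normalized to DMSO and positive control (100%).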

[14] = qHTS for Activators of Parkin Expression: LOPAC Validation Assay (FLuc Reporter) (AID 720573;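 also: 0% = DMSO and 100% = positive control compounds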)
How it was run: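 A neuronal cell line harbouring FLuc and NLuc reporters behind the Parkin promoter was exposed to compounds for 24 h. Firefly luciferase signal, measured after 10 min with detection reagent, was scaled to DMSO and positive-control wells.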

[15] = qHTS assay for small molecule agonists of the antioxidant response element (ARE) signaling pathway measured by Nrf2-dependant transcriptional activity (AID 720636; active = well fitted curve in the direction sought with a large enough effect in the repeat runs; an effect the other way counts as inactive or inconclusive;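 also: HepG2 cells with an ARE-driven luciferase reporter; % of control where 0% means no effect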)
How it was run: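 Nrf2-dependent transcription is measured in ARE-luc HepG2 cells: compound is applied for 16 hr at 37 C after a 6 hr attachment period, and luciferase activity is quantified by luminescence using ONE-Glo.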

[16] = molecular target: Arylsulfatase A (Homo sapiens) (UniProt P15289); assay: qHTS screen for enhancers of Arylsulfatase A (ASA1): LOPAC Validation Assay (AID 720538); settings: outcome: dose series up to 57.5 µM; also: 0% is about no effect
Sequence of Arylsulfatase A (Homo sapiens) (P15289 whole entry, looked up): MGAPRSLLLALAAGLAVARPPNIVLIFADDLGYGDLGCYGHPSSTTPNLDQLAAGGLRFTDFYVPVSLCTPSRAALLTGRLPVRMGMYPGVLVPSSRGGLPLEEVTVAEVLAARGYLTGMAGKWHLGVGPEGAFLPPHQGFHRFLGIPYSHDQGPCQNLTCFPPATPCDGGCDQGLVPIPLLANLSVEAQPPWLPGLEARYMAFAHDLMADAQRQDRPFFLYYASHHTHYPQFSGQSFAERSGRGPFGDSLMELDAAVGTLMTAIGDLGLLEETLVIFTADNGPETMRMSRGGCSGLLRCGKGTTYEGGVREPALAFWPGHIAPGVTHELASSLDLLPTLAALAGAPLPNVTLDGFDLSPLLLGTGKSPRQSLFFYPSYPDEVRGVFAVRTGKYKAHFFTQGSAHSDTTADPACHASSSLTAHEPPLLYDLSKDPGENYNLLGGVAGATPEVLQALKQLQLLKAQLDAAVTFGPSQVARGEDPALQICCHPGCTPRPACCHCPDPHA
How it was run: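 First, ASA-I179S fibroblasts from an MLD patient adhered for 6 hrs. Next, compounds were added for 48h. Then pNCS substrate (0.5mM final) with lysis buffer reacted 14h at room temperature before NaOH stop and fluorescence measurement.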

[17] = qHTS assay for small molecule antagonists of the retinoid-related orphan receptor gamma (ROR-gamma) signaling pathway - cell viability counter screen (AID 720652; active = well fitted curve in the direction sought with a large enough effect in the repeat runs; an effect the other way counts as inactive or inconclusive;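 also: CHO reporter cells with doxycycline-induced ROR-gamma expression; compound exposure lasted 16 hr before ATP read; % is scaled to controls: 0 for no effect and ±100 for the full control effect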)
How it was run: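 Counter screen in CHO cells carrying TET-inducible ROR-gamma and an ROR response element-luciferase reporter; cells plated 5 hr, compound pinned, doxycycline added, then 16 hr at 37 C. Viability read as intracellular ATP by CellTiter-Glo luminescence.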

[18] = molecular target: T1, Hexokinase-4 (Homo sapiens) + Glucokinase regulatory protein (Homo sapiens); assay: qHTS assay for inhibitors of recombinant human GCK-GKRP interaction: ADP-Glo assay (AID 743206);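 also: plate controls were DMSO plus enzyme for no effect and no enzyme for full effect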
How it was run: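 GST-GCK and FLAG-GKRP (15 nM each in the dispensed mix, with 2 uM S6P) react with 0.4 mM ATP and 5 mM glucose (final) in Hepes pH 7.6 for 60 min at room temperature. ADP is measured by ADP-Glo luminescence.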

With `Cc1oncc1C(=O)Nc1ccc(C(F)(F)F)cc1` the outcome [1] was “inactive”, the max response [2] was 50.5% (inactive) and -6.39% (inactive) and -7.89% (inactive) and the remaining parasite growth % (stronger effect = lower value) [3] was 104% and 91.9%. The activity, percent of control [4] was 94.9% and 88.9%, the remaining proliferation (% of control), lower = more inhibition [5] was 95% and 87.2% and the parasite growth, % of DMSO control [6] was 13.7%. For the same compound, the parasite growth remaining, % of DMSO control (lower = more inhibition) [7] was 102%, the parasite growth, % of control (lower = inhibition) [8] was 61.2% and the growth, % of control [9] was 10.6%.

For `COc1ccc2nc(S(=O)Cc3ncc(C)c(OC)c3C)[nH]c2c1` (configuration not stated), the max response [2] was -5.18% (inactive) and -4.42% (inactive), the max response [10] was -16.7% (inactive) and the Potency [11] was “inactive”. The remaining parasite growth % (stronger effect = lower value) [3] was 91.3% and 101%, the activity, percent of control [4] was 93.3% and 100% and the remaining proliferation (% of control), lower = more inhibition [5] was 79.1% and 76.7%. The parasite growth, % of DMSO control [6] was 61.2%, the parasite growth remaining, % of DMSO control (lower = more inhibition) [7] was 95% and the parasite growth, % of control (lower = inhibition) [8] was 72.1%. For the same compound, the growth, % of control [9] was 84.6%.

For `Oc1ccc(C2CNCCc3c2cc(O)c(O)c3Cl)cc1` (configuration not stated), the outcome [1] was “inactive”, the max response [2] was 2.69% (inactive) and -7.1% (inactive) and the parasite growth, % of DMSO control [6] was 6.63%. For the same compound, the parasite growth remaining, % of DMSO control (lower = more inhibition) [7] was 65.8%, the parasite growth, % of control (lower = inhibition) [8] was 14.2% and the growth, % of control [9] was 7.76%.

For `CC[C@H](Nc1ncnc2nc[nH]c12)c1nc2cccc(F)c2c(=O)n1-c1ccccc1`, the max response [2] was 14.6% (inactive).

In the case of `O=NN(CCCl)C(=O)NCCCl`, the outcome [12] is reported as “inactive”, the Potency [13] is reported as “inactive” and the outcome [14] is reported as “inactive”. For the same compound, the outcome [15] was “inactive”, the outcome [1] was “inactive” and the max response [2] was 10.6% (inactive) and 5.39% (inactive). For the same compound, the max response [10] was -8.57% (inactive) and the Potency [11] was “inactive”.

For `CCOC(=O)N[C@@H]1CC[C@@H]2[C@@H](C1)C[C@H]1C(=O)O[C@H](C)[C@H]1[C@@H]2C=Cc1ccc(-c2cccc(F)c2)cn1`, the max response [2] was -4.74% (inactive), the remaining parasite growth % (stronger effect = lower value) [3] was 1.23% and the activity, percent of control [4] was 7.47%. It also gave a remaining proliferation (% of control), lower = more inhibition [5] of 0.902%, a parasite growth, % of DMSO control [6] of 7.63% and a parasite growth remaining, % of DMSO control (lower = more inhibition) [7] of 45%. For the same compound, the parasite growth, % of control (lower = inhibition) [8] was 22% and the growth, % of control [9] was 5.21%.

In the case of `CCCC(CCC)C(=O)O`, the outcome [16] is reported as “inactive”, the outcome [12] is reported as “inactive” and the outcome [15] is reported as “inactive”. For the same compound, the outcome [17] was “inactive”, the max response [2] was 8.46% (inactive) and 5.84% (inactive) and the max response [10] was 3.06% (inactive) and -3.28% (inactive) and -9.08% (inactive). For the same compound, the Potency [11] was “inactive”, the parasite growth remaining, % of DMSO control (lower = more inhibition) [7] was 103% and the parasite growth, % of control (lower = inhibition) [8] was 148%. It also gave a growth, % of control [9] of 111%.

With `Cn1cnc([N+](=O)[O-])c1Sc1ncnc2nc[nH]c12` the outcome [12] was “inactive”, the Potency [13] was “inactive” and the outcome [14] was “inactive”. For the same compound, the outcome [15] was “inactive”, the outcome [17] was “inactive” and the outcome [1] was “inactive”. For the same compound, the outcome [18] was “inactive”, the Potency [2] was 39.8 µM (active) and 1.26 µM (active) and the Potency [10] was 4.47 µM (active) and 5.01 µM (active). The parasite growth, % of DMSO control [6] was 47.3%, the parasite growth remaining, % of DMSO control (lower = more inhibition) [7] was 87.7% and the parasite growth, % of control (lower = inhibition) [8] was 33.8%. It also gave a growth, % of control [9] of 45.9%.

In the case of `NC[C@H](O)c1ccc(O)c(O)c1`, the outcome [16] is reported as “inactive”, the outcome [15] is reported as “inactive” and the outcome [1] is reported as “inactive”. For the same compound, the max response [2] was 20.6% (inactive) and 26.6% (inactive), the max response [10] was -4.13% (inactive) and the Potency [11] was “inactive”. The parasite growth, % of DMSO control [6] was 71.5%, the parasite growth remaining, % of DMSO control (lower = more inhibition) [7] was 97.8% and the parasite growth, % of control (lower = inhibition) [8] was 78.3%. The growth, % of control [9] was 82.4%.

In the case of `NC(N)=NC(=O)c1nc(Cl)c(N)nc1N`, the outcome [12] is reported as “inactive”, the Potency [13] is reported as “inactive” and the outcome [14] is reported as “inactive”. The outcome [15] was “inactive”, the outcome [17] was “inactive” and the outcome [1] was “inactive”. For the same compound, the max response [10] was -10.2% (inactive) and the Potency [11] was “inactive”.

With `O=C(O)COCCN1CCN(C(c2ccccc2)c2ccc(Cl)cc2)CC1` (configuration not stated) the outcome [12] was “inactive”, the Potency [13] was “inactive” and the outcome [14] was “inactive”. For the same compound, the outcome [1] was “inactive”, the max response [2] was -12% (inactive) and 28.9% (inactive) and the parasite growth, % of DMSO control [6] was 82.3%. For the same compound, the parasite growth remaining, % of DMSO control (lower = more inhibition) [7] was 104%, the parasite growth, % of control (lower = inhibition) [8] was 72.8% and the growth, % of control [9] was 91%.
